# Data reported in PubChem BioAssay (NCI).
# Compounds without any hit were thinned out: in the full panel of roughly 83,000, 20% have a hit.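 A percent growth of 40 corresponds to 60% growth inhibition; 0 means no net growth; -100 means all cells died. Active threshold: below 10.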 Calls of active or inactive are those of the source.
# Tested on: MDA-MB-468 breast
# Assay: NCI-60 one-dose screen, 48 h (100 = growth as untreated, 0 = no growth, -100 = all killed)
# Details: 10 µM unless noted
# Protocol: Growth inhibition of the MDA-MB-468 human Breast tumor cell line is measured as a screen for anti-cancer activity. Cells are grown in 96 well plates and exposed to the test compound for 48 hours. Compounds are tested at a single concentration, which is 10^-5 M for most compounds. The reported endpoint is percent growth (GI% or GIPRCNT), where numbers from 0 - 100% represent growth inhibition, and numbers from -100% - 0 represent cell death. For example, a value of 40 represents 60% growth inhibition. A value of 0 means no net growth occurred over the course of the experiment. A value of -40 indicates 40% of cells at the beginning of the experiment died by the end of the experiment. A value of -100 means all cells are dead at the end of the experiment.
# NCI-60 Human Tumor Cell Lines Screen was performed using the standard one-dose NCI protocol, which is described in more detail at https://dtp.cancer.gov/discovery_development/nci-60/default.htm.
# Compounds with GIPRCNT values below 10 were considered active. Activity score was based on GIPRCNT using the following formula: […]
# Score is 0 for GIPRCNT values of 100 or above, 50 for GIPRCNT values of 0, and 100 for GIPRCNT values of -100.
row,SMILES,growth
1,COc1cnc2c(c1)C(=O)c1c-2n(CCCn2ccnc2)c(=O)c2cc(F)ccc12,-35.7% (active)
2,CC(C)c1ccc(COCc2cc(CN3CCCC3)c(O)c3ncccc23)cc1,-21.1% (active)
3,C=C1C(=O)O[C@H]2[C@H]1CC/C(COC(=O)NCc1ccc(Cn3c(=O)sn(CCCl)c3=O)cc1)=C\CC[C@@]1(C)O[C@@H]21,5.52% (active)
4,CN1CCCc2cc(/C=C3\SC(=S)N(C(Cc4ccc(O)cc4)C(=O)O)C3=O)ccc21 (stereo not given),93.6% (inactive)
5,Nc1ccccc1NS(=O)(=O)c1ccc(Cl)cc1,99.1% (inactive)
6,NC(=S)N1N=C(c2ccccc2)CC1c1cn(-c2ccccc2)nc1-c1ccc(OCc2ccccc2)cc1 (stereo not given),102% (inactive)
7,COc1cccc(O)c1/C=C(/C)c1ccc2c(OC)cccc2[o+]1,112% (inactive)
8,CC(C)CN1CC(C(=O)Nc2ccc3c(c2)-c2ccccc2C3)CC1=O (stereo not given),60.5% [50 µM] (inactive)
9,COc1ccc(C(Cn2ccnc2)Sc2ccc(Cl)c(Cl)c2)cc1 (stereo not given),63% (inactive)
10,COC(=O)[C@]12CC[C@@H](C)[C@H](C)[C@@H]1C1=CC[C@@H]3[C@@]4(C)C(C=O)=C[C@@](C)(COC(=O)c5ccco5)C4=CC[C@@]3(C)[C@]1(C)CC2,5.01% (active)
11,CCCCCN1C=C/C(=C\C(=O)N(C)c2ccc(OC(F)(F)F)cc2)c2ccccc21,80.4% (inactive)
12,CCOC(=O)c1c(C)oc2ncnc(Nc3ccc(NC(=O)Nc4cccc(Cl)c4)cc3)c12,49.7% (inactive)
13,O=C1CC(c2cccc(-c3cccnc3)c2)=Nc2ccc(Br)cc2N1,10.5% (inactive)
14,COc1ccc(S(=O)(=O)c2ccc(C(N)=O)cc2)cc1NC(=O)c1[nH]c(C)c2c1CCCCC2=O,31.9% (inactive)
15,COc1ccc(/C=C/c2cc(N3CCOCC3)c3cc(F)c(F)cc3n2)cc1OC,14.5% (inactive)
16,O=C(O)[C@@H](Cc1ccc2ccccc2c1)NC(=O)n1c2ccccc2c2ccccc21,11.9% (inactive)
17,O=C1C=C(Nc2ccc([N+](=O)[O-])cc2)c2ccccc2C1=O,41.1% (inactive)
18,CNC(=O)c1cc(-c2ccc(NC(=S)Nc3cc(C(F)(F)F)cc(C(F)(F)F)c3)cc2)nc2cccnc12,-8.04% (active)
19,COc1ccc(-c2c(C#N)cnc(N)c2-c2nc3cc(C)c(C)cc3[nH]2)cc1,57.9% (inactive)
20,C=C1C(=O)O[C@H]2[C@H]1CC/C(COC(=O)c1ccc(Br)cc1)=C\CC[C@@]1(C)O[C@@H]21,-23.1% (active)

row,SMILES,growth
1,CC1=CCC2C1CC=C(C)C(CC[C@H]1[C@@](C)(O)CCC3OC(C)(C)[C@H](OC(=O)c4ccccc4)CC[C@@]31C)C2(C)C (stereo not given in full),64.8% (inactive)
2,CC1=CC(=O)C=CC1(C)C(Cl)(Cl)Cl (stereo not given),98.4% (inactive)
3,COc1cc(C(=O)N2CCN(c3ccccc3)CC2)c2ccccc2n1,5.08% (active)
4,Cc1cc(N/C=c2\sc3ncnn3c2=O)no1,101% (inactive)
5,C=C(C)[C@@H]1CC[C@]2(C=NCCCNCCCCNCCCN)CC[C@]3(C)[C@H](CC[C@@H]4[C@@]5(C)CCCNC(C)(C)[C@@H]5CC[C@]43C)[C@@H]12,98.5% (inactive)
6,Oc1c(C(Nc2ccccn2)c2cccc(Oc3ccccc3)c2)ccc2cccnc12 (stereo not given),-79.2% (active)
7,Cc1c(C(=O)CCl)c(=O)n(-c2ccccc2)n1C,-19.1% (active)
8,Clc1ccc2c(c1)N(CCCN1CCCC1)c1ccccc1S2,16.4% (inactive)
9,COc1ccc(N2CCN(CC(=O)N3CCN(c4nnc(-c5ccc(Cl)cc5)c(-c5ccc(Cl)cc5)n4)CC3)CC2)cc1,78.6% (inactive)
10,O=C(OCC(O)(CO)C(=O)NC12CC3CC(CC(C3)C1)C2)c1ccc(Cl)cc1 (stereo not given),100% (inactive)
11,O=C(O)c1ccc(-c2ccc(/C=N/Nc3nc(Nc4ccccc4)nc(N4CCCCC4)n3)o2)cc1,92.1% (inactive)
12,CC(=O)[C@@H]1CCC=C2CC[C@]3(C)[C@@H](CC[C@@H]4[C@@]5(C)CCCNC(C)(C)[C@@H]5CC[C@]43C)[C@H]21,-77.9% (active)
13,CC(C)=CCc1cc(O)cc2c1OC(C=C(C)C)C1=C2C(=O)C2=C(NCCS2(=O)=O)C1=O (stereo not given),-27% (active)
14,Nn1c(Nc2ccc(S(=O)(=O)Nc3ncccn3)cc2)nnc(/C=C/c2c(O)ccc3ccccc23)c1=O,96% (inactive)
15,COc1cc(C(=O)c2cc(C(C)=O)c3cccc(C)n23)cc(OC)c1OC,15.4% (inactive)
16,Cc1cc(N/N=C/c2nc(-c3ccc(Br)cc3)oc2C)c2cc(Br)ccc2n1,-5.21% (active)
17,CNC(=O)c1cc(Oc2ccc(NC(=O)Nc3ccc(Cl)c(SC)c3)c(F)c2)ccn1,13.6% (inactive)
18,Clc1cccc(Nc2ncnc3ccc(-c4cnc5[nH]ccc5c4)cc23)c1,-16.9% (active)
19,O=C(NCc1ccco1)C1CN(c2ccc(Cl)cc2)N(c2ccc(Cl)cc2)C1=O (stereo not given),42.4% (inactive)
20,Cc1cccc2c3c(sc12)C(c1ccc(F)cc1)C(C#N)=C(N)O3 (stereo not given),24.3% (inactive)
